An excerpt weighted towards active compounds, which were near 2.2% of everything screened.
rat GALR2 agon = agonists of rat galanin receptor 2 (GALR2); O08726; cell-based GALR2 agonist screen; activation, % at 10 µM; actives 0.5% (n = 16,000); AID 833; in the data active means activation above about 15%
S1P1 ag = S1P1 (human) receptor agonism. P21453. S1P1 agonist cell-based reporter assay. activation, % at 4.5 µM. actives 1.5% (n = 16,000); in the data active means activation above about 80%
Target sequence (P21453 whole entry, looked up): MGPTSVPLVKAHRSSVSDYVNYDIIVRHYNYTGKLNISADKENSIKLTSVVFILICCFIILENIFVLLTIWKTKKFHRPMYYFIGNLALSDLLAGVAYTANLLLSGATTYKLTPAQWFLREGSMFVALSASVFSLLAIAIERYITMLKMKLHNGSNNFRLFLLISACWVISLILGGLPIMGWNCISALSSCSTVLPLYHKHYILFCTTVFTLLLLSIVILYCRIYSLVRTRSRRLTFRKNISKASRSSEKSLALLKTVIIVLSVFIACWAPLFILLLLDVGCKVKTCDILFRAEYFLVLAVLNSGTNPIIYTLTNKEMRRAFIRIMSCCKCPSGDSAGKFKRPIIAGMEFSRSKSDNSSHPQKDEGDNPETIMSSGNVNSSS
* marks the source's active call; other numbers are inactive results.

Screening Nc1ncnc(SCc2nc(-c3ccc(OC(F)(F)F)cc3)no2)n1 returned rat GALR2 agon -7.4 and S1P1 ag 3.6.
Screening O=C(NCc1cccnc1)Nc1cc(Cl)sc1Cl returned rat GALR2 agon 0.5 and S1P1 ag -0.4.
Screening COc1ccc(NCCC#N)cc1 returned rat GALR2 agon -4.3 and S1P1 ag -9.2.
For CC(NC(=S)NCc1ccncc1)c1ccccc1 (stereo unspecified) the results were rat GALR2 agon -4.4 and S1P1 ag -12.3.
O=[N+]([O-])c1cc(C2SCCS2)ccc1Sc1ccc(Cl)cc1 was read as rat GALR2 agon 1.7 and S1P1 ag 20.5.
`O=C(Nc1ccc(Cl)cc1)c1csc([N+](=O)[O-])c1` gave rat GALR2 agon -5.7 and S1P1 ag 12.2.
Screening CSc1sc(NC(=O)Nc2ccc(F)c(Cl)c2)c(-c2ccc(Cl)cc2)c1C#N returned rat GALR2 agon -3.6 and S1P1 ag 15.1.
CCCc1ccc(-c2nc(-c3ccc(OS(=O)(=O)N(C)C)cc3)no2)cc1 was read as rat GALR2 agon -7.3 and S1P1 ag 9.4.
For FC(F)(F)c1ccc(-n2ccnc2)nc1 the results were rat GALR2 agon -2.6 and S1P1 ag -4.3.
COC(=O)c1sc2ccccc2c1OC(=O)c1cccs1 was read as rat GALR2 agon -7.7 and S1P1 ag 23.0.
`N#Cc1ccc(N2CCS(=NC(=O)Nc3ccc(Cl)cc3)CC2)c([N+](=O)[O-])c1` gave rat GALR2 agon -4.3 and S1P1 ag 15.7.
Screening CSc1nnc(-c2sc3nc(C)cc(C)c3c2N)n1Cc1ccccc1 returned rat GALR2 agon 29.3* and S1P1 ag 5.4.
O=C(O)CSCC(=O)Nc1cccc(F)c1C(=O)O was read as rat GALR2 agon -5.8 and S1P1 ag -4.1.
Screening O=[N+]([O-])c1cc(C2SCCS2)ccc1SC1CCCCC1 returned rat GALR2 agon -8.5 and S1P1 ag 85.9*.
`CC1CC(=O)c2cc(Cl)ccc2S1(=O)=O` (stereo unspecified) gave rat GALR2 agon -5.3 and S1P1 ag 3.9.
`COc1ccc(C(=O)NNC(=O)C2C3C=CC(C3)C2C(=O)O)cc1` (stereo unspecified) gave rat GALR2 agon -7.6 and S1P1 ag -5.5.
`Cn1c(-c2ncc(C(F)(F)F)cc2Cl)n[nH]c1=S` gave rat GALR2 agon -7.1 and S1P1 ag 92.9*.
Screening c1ccc(COc2ccc(CCC3OCCO3)cc2)cc1 returned rat GALR2 agon 15.0* and S1P1 ag 31.2.
Screening N#C/C(N)=C(/C#N)N=Cc1cccs1 returned rat GALR2 agon -0.7 and S1P1 ag -6.0.
For Cn1c(C(F)(F)F)n[nH]c1=S the results were rat GALR2 agon -8.6 and S1P1 ag -17.1.
For O=C(Cc1nn[nH]n1)Nc1ccc(F)c(Cl)c1 the results were rat GALR2 agon -5.8 and S1P1 ag -5.1.
CC12CCC(C1)C(C)(C)C2NC(=O)c1cccs1 (stereo unspecified) was read as rat GALR2 agon -4.2 and S1P1 ag -1.5.
For O=C(c1cccs1)N1CCc2ccccc2C1 the results were rat GALR2 agon 34.0* and S1P1 ag -1.6.
Screening O=C(NCc1cccnc1)C(=O)NC1CCCCNC1=O (stereo unspecified) returned rat GALR2 agon -0.2 and S1P1 ag -20.4.
For CN(C)c1ccc(/C=N/NC(N)=S)c(Cl)c1 the results were rat GALR2 agon -6.2 and S1P1 ag -0.5.
`Cc1c(-c2nc(-c3ccc([N+](=O)[O-])o3)no2)n(C)oc1=O` gave rat GALR2 agon -10.5 and S1P1 ag -10.7.
`Cn1c(Cc2nc(-c3cnccn3)no2)nnc1SCC(=O)Nc1cccc(C(F)(F)F)c1` gave rat GALR2 agon -6.0 and S1P1 ag -24.0.
For O=C(Nc1ccc(F)c(Cl)c1)c1cc(Br)ccc1O the results were rat GALR2 agon -12.2 and S1P1 ag 109.4*.
O=C(O)CSCC(=O)Nc1cccc2c1CCCC2 was read as rat GALR2 agon 24.4* and S1P1 ag 0.5.
Screening O=C(Nc1ccccc1)Nc1ccccc1Sc1nccc(C(F)(F)F)n1 returned rat GALR2 agon -9.7 and S1P1 ag 3.4.
For CCOC(=O)/C(=N/O)C1=CSC2=NNC(c3ccc(Cl)cc3)N12 (stereo unspecified) the results were rat GALR2 agon -4.2 and S1P1 ag 7.5.
`CC(=O)/C(N=Nc1ccccc1Cl)=C(/O)c1ccccc1` gave rat GALR2 agon -5.2 and S1P1 ag -3.9.
`Cc1cc(C)c2c(N)c(C(N)=O)sc2n1` gave rat GALR2 agon -3.0 and S1P1 ag 27.5.
Screening FC(F)(F)Oc1ccc(-c2noc(-c3ccno3)n2)cc1 returned rat GALR2 agon -6.3 and S1P1 ag 90.9*.
`Brc1ccc(-n2cccc2)nc1` gave rat GALR2 agon -9.4 and S1P1 ag 85.5*.
`Cn1cnc([N+](=O)[O-])c1NCCN1CCNC1=O` gave rat GALR2 agon -8.4 and S1P1 ag 11.4.
Screening N#Cc1cccc(NCCN2CCNC2=O)n1 returned rat GALR2 agon 46.8* and S1P1 ag -5.4.
O=C(c1cccc(CN2CCN(Cc3ccccc3)CC2)c1)N1CCC(O)CC1 was read as rat GALR2 agon -5.1 and S1P1 ag -7.1.
Screening O=C(Nc1ccc(F)c(F)c1F)c1cnccn1 returned rat GALR2 agon -5.9 and S1P1 ag -7.6.
For Cn1cccc1C(=O)N/N=C/c1ccccn1 the results were rat GALR2 agon -8.4 and S1P1 ag -21.0.
For Cc1c(-c2nc(-c3ccc(C(C)(C)C)cc3)no2)n(C)oc1=O the results were rat GALR2 agon -2.8 and S1P1 ag 95.4*.
For S=C(N/N=C/c1[nH]ncc1Br)Nc1ccc(Cl)cc1 the results were rat GALR2 agon 2.0 and S1P1 ag 27.2.
`O=C(O)c1ccc(OCc2ccccc2)cc1` gave rat GALR2 agon -2.0 and S1P1 ag -16.4.
`O=C(Nc1ccccc1)N1CCN(c2ncccc2C(F)(F)F)CC1` gave rat GALR2 agon -4.5 and S1P1 ag -5.7.
For COc1ccc(/C=C2\CC/C(=C\c3ccc(OC)c(OC)c3)C2=O)cc1OC the results were rat GALR2 agon -9.4 and S1P1 ag 2.2.
Nc1ccc(C(F)(F)F)cc1N was read as rat GALR2 agon -7.8 and S1P1 ag 3.8.
Screening Nc1ccc(Oc2cc(C(F)(F)F)ccc2Cl)cc1F returned rat GALR2 agon 2.0 and S1P1 ag 3.5.
For COc1ccc(/C=C/c2nc3ccccc3s2)cc1OC the results were rat GALR2 agon -2.6 and S1P1 ag 85.3*.
N#CCCNc1ccc(N=Nc2ccc(Cl)cc2)cc1 was read as rat GALR2 agon 2.0 and S1P1 ag 103.8*.
For Cc1cc(N=Nc2cccc(C(F)(F)F)c2)ccc1N the results were rat GALR2 agon -12.2 and S1P1 ag 100.7*.
For O=C(CSc1ccccn1)Nc1ccccc1Sc1nccc(C(F)(F)F)n1 the results were rat GALR2 agon -4.9 and S1P1 ag 83.7*.
For Cc1nc2ccccc2[nH]c1=O the results were rat GALR2 agon -8.3 and S1P1 ag -4.5.
For N#C/C(=C\N1CCc2ccccc2C1)C(=O)c1cccs1 the results were rat GALR2 agon 2.8 and S1P1 ag 12.0.
`O=C(O)CCNC(=S)Nc1cc(Cl)ccc1Cl` gave rat GALR2 agon -4.2 and S1P1 ag -11.8.
O=C(Nc1ccc(-c2cnco2)cc1)c1csc([N+](=O)[O-])c1 was read as rat GALR2 agon -1.1 and S1P1 ag 104.7*.
Screening N#CC1=C(N)OC(c2cccnc2)=C(C#N)C1c1cccs1 (stereo unspecified) returned rat GALR2 agon -3.4 and S1P1 ag 3.8.
`O=c1[nH]c2ccccc2nc1-c1c[nH]c2ccccc12` gave rat GALR2 agon 81.6* and S1P1 ag -87.6.
